Values without a mark were called inactive. Activity calls are given as the source filed them. Calls follow the shape of the dose curve; as a rule, active = well fitted inhibition curve with a large enough effect; inactive = no such curve, though single readings can be large or run the other way.
target: Dual specificity protein kinase CLK3 (Homo sapiens) (UniProt P49761); experiment: Reaction Biology data for inhibitors of CLK3: Probe SAR; conditions: Reaction Biology CLK3 kinase assay, 10 uM ATP; series mostly up to 10 µM; activity change, negative = inhibition: at the top concentration
Text: Alternative splicing of pre-mRNAs plays a major role in the regulation of eukaryotic gene expression. Alternative splicing is now thought to be one of the primary reasons for the complexity of higher organisms leading to an average of three protein isoforms per gene. Aberrant splicing can lead to a number of diseases and is known to play a role in rare genetic diseases such as progeria syndrome. Hutchinson-Gilford Progeria Syndrome (HGPS) is a pediatric premature aging disease caused by a spontaneous mutation in the lamin A/C (LMNA) gene due to a single point mutation in the lamin A gene effecting 1 in 4 million people. To identify both specific splicing modulators of the lamin A gene as well as general splicing modulators, a cell-based HTS assay was developed using a minigene reporter system (AIDs, 1459 & 1487). […] This AID summarizes the characterization of lead compounds in Clk3. NIH Molecular Libraries Probe Production Centers Network [MLPCN] NIH Chemical Genomics Center [NCGC] MLPCN Grant: MH084827 Assay Submitter (PI): Tom Misteli
Compound IC50s were determined at Reaction Biology (http://www.reactionbiology.com) with ten concentration points starting at 10 uM in the assay using a 3-fold dilution series. The control compound staurosporine was also tested in the 10-dose IC50 mode with the same 3-fold serial dilution, again starting at 10 uM. All kinase reactions were performed using 10 uM ATP in the assay. 100% activity was taken from kinase reactions with DMSO alone (the vehicle used for compound stock solutions).

Chain of Dual specificity protein kinase CLK3 (Homo sapiens) (P49761 whole entry, looked up, canonical isoform): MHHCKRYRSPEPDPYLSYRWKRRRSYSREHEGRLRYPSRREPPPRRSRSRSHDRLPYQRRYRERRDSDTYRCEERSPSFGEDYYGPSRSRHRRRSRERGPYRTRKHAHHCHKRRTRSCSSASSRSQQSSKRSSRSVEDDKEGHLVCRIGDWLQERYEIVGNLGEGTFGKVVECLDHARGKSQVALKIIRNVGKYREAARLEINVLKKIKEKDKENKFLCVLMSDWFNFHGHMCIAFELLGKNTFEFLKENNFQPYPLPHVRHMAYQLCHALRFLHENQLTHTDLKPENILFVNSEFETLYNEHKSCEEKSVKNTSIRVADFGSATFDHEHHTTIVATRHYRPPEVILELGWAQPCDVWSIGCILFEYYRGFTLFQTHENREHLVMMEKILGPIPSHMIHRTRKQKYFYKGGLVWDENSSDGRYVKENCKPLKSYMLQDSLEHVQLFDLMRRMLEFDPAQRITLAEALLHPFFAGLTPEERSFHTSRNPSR

Compound | Potency | activity change, negative = inhibition [%]
c1cncc(CNc2nccc(-c3ccc4c(c3)OCO4)n2)c1 | 1470 nM (active) | 
FC(F)(F)c1cc(Br)cc(Nc2nccc(-c3ccc4c(c3)OCO4)n2)c1 |  | -14.1
COc1cccc(-c2ccnc(NCc3ccc(Cl)c(Cl)c3)n2)c1 |  | -17.7
Clc1ccc(CNc2nccc(-c3ccc4[nH]ncc4c3)n2)cc1Cl | 2930 nM (active) | 
COc1ccc(-c2ccnc(NCc3ccc(Cl)c(Cl)c3)n2)cc1OC |  | -14.5
Brc1ccc(CNc2nccc(-c3ccc4c(c3)OCO4)n2)cc1Br | 3230 nM (active) | 
O=[N+]([O-])c1cc(Nc2nccc(-c3ccc4c(c3)OCO4)n2)cc(C(F)(F)F)c1 |  | -34.3
Clc1ccc(CNc2ncncc2-c2ccc3c(c2)OCO3)cc1 |  | -23.4
FC(F)(F)c1cccc(Nc2nccc(-c3ccc4c(c3)OCO4)n2)c1 |  | -41.4
Clc1cc(Cl)cc(CNc2nccc(-c3ccc4c(c3)OCO4)n2)c1 |  | -36.1
Cc1nc(CNc2ncnc3ccc(-c4ccc5c(c4)OCO5)cc23)cs1 | 1260 nM (active) | 
Clc1ccc(CNc2nccc(-c3ccc4c(c3)OCO4)n2)cc1Cl | 3630 nM (active) | 
Clc1ccc(CNc2nccc(-c3ccc4cn[nH]c4c3)n2)cc1Cl |  | -28.4
COc1ccc(-c2ccnc(NCc3ccc(Cl)c(Cl)c3)n2)cc1 |  | -27.3
Clc1cc(Cl)cc(CNc2ncncc2-c2ccc3c(c2)OCO3)c1 |  | -53.4
c1cncc(CNc2ncncc2-c2ccc3c(c2)OCO3)c1 |  | -14.6
c1cncc(CNc2ccnc(-c3ccc4[nH]ncc4c3)n2)c1 |  | -30.7

Compound | Potency | activity change, negative = inhibition [%]
Cc1nc(CN(C)c2ncnc3ccc(-c4ccc5c(c4)OCO5)cc23)cs1 | 403 nM (active) | 
c1nc(NCC2CCCO2)c2cc(-c3ccc4c(c3)OCO4)ccc2n1 (stereo not drawn) | 836 nM (active) | 
c1cc(-c2ccc3c(c2)OCO3)nc(Nc2ccc3c(c2)OCO3)n1 |  | -30.6
Clc1ccc(CNc2ccnc(-c3ccc4c(c3)OCO4)n2)cc1Cl |  | -15.8
Clc1ccc(CNc2nccc(-c3ccc4c(c3)OCCO4)n2)cc1Cl |  | -48.6
Cc1c(-c2ccnc(NCc3cccnc3)n2)sc(=O)n1C |  | -21.9
COc1ccc(-c2ccnc(NCc3ccc(Cl)cc3)n2)cc1 |  | -32.5
Cc1nc(CN(C)c2ncnc3ccc(-c4ccc5[nH]ncc5c4)cc23)cs1 | 792 nM (active) | 
Brc1cc(Br)cc(CNc2nccc(-c3ccc4c(c3)OCO4)n2)c1 |  | -27.2
Cc1c(-c2ccnc(NCc3ccc(Cl)cc3)n2)sc(=O)n1C |  | -20.7
Clc1ccc(CNc2ccnc(-c3ccc4[nH]ncc4c3)n2)cc1Cl |  | -29.6
Clc1ccc(Nc2nccc(-c3ccc4c(c3)OCO4)n2)cc1 |  | -26.4
c1cncc(CNc2nccc(-c3ccc4[nH]ncc4c3)n2)c1 | 2660 nM (active) | 
c1cncc(CNc2ccnc(-c3ccc4cn[nH]c4c3)n2)c1 |  | -29.7
COc1cccc(-c2ccnc(NCc3ccc(Cl)cc3)n2)c1 |  | -23.4
Clc1ccc(CNc2ncncc2-c2ccc3c(c2)OCO3)cc1Cl |  | -34.5
